The record followed here is PubChem BioAssay AID488900 (National Center for Advancing Translational Sciences (NCATS), 2010).

Records with an inconclusive call do not appear. Unmarked numbers belong to inactive results. Active and inactive are the calls of the source. Calls follow the shape of the dose curve; as a rule, active = well fitted curve in the direction sought with a large enough effect; inconclusive = small, poorly fitted or top-dose-only effect, or effect the other way, or another doubt; inactive = no such curve, though single readings can be large or run the other way.

A short description of the experiment: Secondary Assay for lipid storage modulators: Hela cell LDSA assay for probe SAR. The settings on record: HeLa lipid droplet accumulation, BODIPY 493/503 cytometry, oleate-fed; series mostly up to 46.1 µM; activity change, negative = less lipid storage: at the top concentration. The source says: NIH Molecular Libraries Probe Production Centers Network [MLPCN] NIH Chemical Genomics Center [NCGC] MLPCN Grant: 1 R03 MH085686-01 Assay Submitter (PI): Beller, Mathias; Max-Planck-Institut fur Biophysikalische Chemie NCGC Assay Overview: Storing lipids as a reservoir for energy or the anabolism of elementary metabolites is a common feature of probably all cells and is conserved from bacteria to humans. The universal cellular lipid storage organelle is the so-called lipid storage droplet (LD). Although ubiquitous, LDs share a simple structure composed of a hydrophobic core that harbors the storage lipids, which is shielded by a droplet-specific phospholipid monolayer to which proteins are attached. The current model of LD biogenesis involves an incorporation of the lipid core into the membrane leaflets of the endoplasmic reticulum (ER) followed by a subsequent budding-like maturation of a LD, which ultimately pinches off. Once released, LD volume can increase by localized lipogenesis or fusion of existing droplet. Storage lipids are re-mobilized enzymatically by lipase activity. Lipase regulation in the adipocyte is heavily studied and involves multiple components including catecholamine signaling, the LD-associated proteins Perilipin and comparative gene identification (CGI-58) and at least two lipases named hormone sensitive lipase (HSL) and adipocyte triglyceride lipase (ATGL). LD regulation outside of the adipocyte is poorly understood and only few components are known. However, there is an urgent need to learn more about ectopic fat depots as mislocalized storage of lipids, for example in the liver or muscle, is an eminent health problem associated with insulin resistance or the metabolic syndrome.
NCGC Assay Protocol Summary: The assay was performed with Hela cells, using an oleic acid feeding protocol similar to the S3 assay. We dispensed 4 uL of cells to give 700 cells/well into Greiner bio-one 1,536-well plates (black walled, clear bottom). Triacsin C (Sigma-Aldrich T-4540), an inhibitor of long-chain fatty acyl CoA synthetase that blocks synthesis of triglycerides, was used as a positive control for lipid under-storage using a final concentration of 20 uM. The orexin antagonist, SB408124 - previously identified to stimulate lipid over-storage, was used as a positive control for lipid over-storage using a final concentration of 20 uM. A total of 23 nL of compound solution of different concentrations were transferred to the assay plates using a Kalypsys pin tool equipped with a 1,536-pin array containing 10-nL slotted pins (FP1S10, 0.457-mm diameter, 50.8 mm long; V&P Scientific). One microliter of oleic acid was added (400 uM final concentration), and the plate was lidded with stainless steel rubber gasket lined lids containing pinholes. After 18-24 h incubation at […] and 95% humidity, 4 uL of the dyes BODIPY 493/503 (Molecular Probes) and the Cell Tracker Red CMTPX dye (Molecular Probes) were added to the wells to stain lipid droplets and enumerate cell number, respectively. Fluorescence was detected by excitation of the fluorophores with a 488-nm laser on an Acumen Explorer (TTP Lab Tech). The total intensity in channel 2 (500-530 nm) reflected lipid droplet accumulation. Cells were detected using channel 3 (575-640 nm) with 5-um width and 100-um depth filters. The ratio of the number of objects in PMT channel 2 over the number of objects in PMT channel 3 was also calculated. Percent activity was computed relative to an internal control (100% inhibited lipid droplet deposition due to the presence of 20 uM Triacsin C), which was added to 32 wells/plate.
Turning to `COc1ccc(-c2cnc(SCC(=O)Nc3nccs3)n2Cc2ccccc2)cc1`, the “activity change, negative = less lipid storage” value (shortened to “activity change”) is 0%.

Regarding `O=C(NC1CCCCC1)NC1(C(=O)N2CCCC2)CCCCC1`, the “activity change” value was 0%.

With `COc1ccc(CCNC(=O)c2cc3sccc3n2Cc2ccc(Cl)cc2)cc1OC`, the “activity change” value is 0% [at 30.7 µM].

Take `O=C(NC1CCCc2c1cnn2-c1ccc(F)cc1F)C1CCCCN1` (stereo not given): the “activity change” value is -20.7%.

For the compound `Cc1ccc(-c2cnc(SCC(=O)Nc3nc(C)cs3)n2Cc2ccco2)cc1`, the “activity change” value was 0%.

On to `CCOC(=O)C1CCN(C(=O)C2(NC(=O)NCc3ccccc3)CCCCC2)CC1`, for which the “activity change” value was 41.3%.

Take `O=C(Cc1ccccc1)NC1CCCc2c1cnn2-c1ccc(F)cc1F` (stereo not given): the “activity change” value is -75%.

Turning to `COc1ccc(CCNC(=O)c2cc3sccc3n2Cc2ccccc2)cc1OC`, the “activity change” value was 0%.

Consider `O=C(NC1CCCc2c1cnn2-c1ccc(F)cc1F)c1ccccc1` (stereo not given), for which the “activity change” value is -2.47%.

Take `O=C(NC1CCCc2c1cnn2-c1ccc(F)cc1F)c1ccn[nH]1` (stereo not given): the “activity change” value was 24.7%.

On to `CN(C)CC(=O)NC1CCCc2c1cnn2-c1ccc(F)cc1F` (stereo not given), for which the “activity change” value is 21%.

For the compound `COc1ccc(-c2cnc(SCC(=O)Nc3nc(C)cs3)n2Cc2ccco2)cc1`, the “activity change” value is 0% [at 30.7 µM].

In the case of `CCOc1ccc(CCNC(=O)c2cc3sc(CC)cc3n2C)cc1OCC`, the Potency is 0.217 µM (active).

Turning to `CCOc1ccc(CCNC(=O)c2cc3sccc3[nH]2)cc1OCC`, the “activity change” value was 8.64%.

In the case of `O=C(NC1CCCc2c1cnn2-c1cc(F)cc(F)c1)c1cccc2nccnc12` (stereo not given), the Potency was 8.65 µM (active).
